Results as given in PubChem BioAssay (NCATS).
Records with an inconclusive call do not appear. Active and inactive are the calls of the source. Unless noted, calls come from the whole dose curve; as a rule, active = well fitted curve in the direction sought with a large enough effect; inconclusive = small, poorly fitted or top-dose-only effect, or another doubt; inactive = no such curve, though single readings can be large; an effect the other way counts as inactive or inconclusive.

Assays:
[1] = NS1 protein of Zika virus - qHTS assay to identify small molecule inhibitors in human HEK 293 cells (AID 1347053); note: nearly all actives have a fitted effect of over 55% in size; note: potency is the fitted concentration of half-maximal effect
Method in brief: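 Read-out is a two-antibody TR-FRET for ZIKV NS1, normalized between uninfected cells and infected cells. Compound added 1 h before MR766 infection at MOI 0.5; human HEK 293 cells incubated 24 h, 37 C.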

[2] = qHTS of pediatric cancer cell lines to identify multiple opportunities for drug repurposing: Primary screen for TC32 cells (AID 1347089); note: nearly all actives have a fitted effect of over 60% in size; note: potency is the fitted concentration of half-maximal effect
Method in brief: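 TC32 cells, 500-1,000/well in growth medium, compound-treated 48 h at 37 °C; viability from CellTiter-Glo luminescence. Primary screen: MIPE 11-point (0.78 nM–46 µM final), NPC 8-point (0.59 nM–46 µM final); confirmatory at 11-point dilutions.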

[3] = qHTS of pediatric cancer cell lines to identify multiple opportunities for drug repurposing: Primary screen for DAOY cells (AID 1347090); note: nearly all actives have a fitted effect of over 55% in size; note: potency is the fitted concentration of half-maximal effect
Method in brief: (§1)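 Viability measured as metabolically active cells via CellTiter-Glo luminescence following 48 hours of compound exposure, 11-point dilutions in confirmatory testing. 500-1,000 cells/well plated 5 hours before dosing; controls were DMSO and 2.3 µM bortezomib.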

[4] = qHTS of pediatric cancer cell lines to identify multiple opportunities for drug repurposing: Primary screen for SJ-GBM2 cells (AID 1347091); note: potency is the fitted concentration of half-maximal effect
Method in brief: as §1

[5] = qHTS of pediatric cancer cell lines to identify multiple opportunities for drug repurposing: Primary screen for A673 cells (AID 1347092); note: nearly all actives have a fitted effect of over 45% in size; note: potency is the fitted concentration of half-maximal effect
Method in brief: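 A673 cells (500-1,000 cells/well) were treated 48 hours at 37 degrees C with compounds at 11-point (0.78 nM to 46 µM) or 8-point (0.59 nM to 46 µM) dilutions. Viability read by CellTiter-Glo luminescence; concentration-response curves fitted.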

[6] = qHTS of pediatric cancer cell lines to identify multiple opportunities for drug repurposing: Primary screen for SK-N-MC cells (AID 1347093); note: potency is the fitted concentration of half-maximal effect
Method in brief: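 Metabolically active cells were quantified by ATP-dependent luminescence (CellTiter-Glo, 15 min at room temperature) following 48 h treatment. Cells had been plated at 500-1,000 per well and settled for 5 h beforehand.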

[7] = qHTS of pediatric cancer cell lines to identify multiple opportunities for drug repurposing: Primary screen for BT-37 cells (AID 1347094); note: series mostly up to about 57 µM
Method in brief: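 Readout: CellTiter-Glo luminescence, 48 h treatment. Controls DMSO (neutral) and bortezomib 2.3 µM final (positive). Potency and efficacy taken from primary-screen concentration-response curves.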

[8] = target: Parathyroid hormone/parathyroid hormone-related peptide receptor (Homo sapiens) (UniProt Q03431); experiment: qHTS for PTHR1 Agonists: Optimization Screen against the NCGC LOPAC library (AID 1347079);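 note: GloSensor cAMP luminescence in HEK-293 GP2 cells expressing human PTHR1 with IBMX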
Sequence of Parathyroid hormone/parathyroid hormone-related peptide receptor (Homo sapiens) (Q03431 whole entry, looked up): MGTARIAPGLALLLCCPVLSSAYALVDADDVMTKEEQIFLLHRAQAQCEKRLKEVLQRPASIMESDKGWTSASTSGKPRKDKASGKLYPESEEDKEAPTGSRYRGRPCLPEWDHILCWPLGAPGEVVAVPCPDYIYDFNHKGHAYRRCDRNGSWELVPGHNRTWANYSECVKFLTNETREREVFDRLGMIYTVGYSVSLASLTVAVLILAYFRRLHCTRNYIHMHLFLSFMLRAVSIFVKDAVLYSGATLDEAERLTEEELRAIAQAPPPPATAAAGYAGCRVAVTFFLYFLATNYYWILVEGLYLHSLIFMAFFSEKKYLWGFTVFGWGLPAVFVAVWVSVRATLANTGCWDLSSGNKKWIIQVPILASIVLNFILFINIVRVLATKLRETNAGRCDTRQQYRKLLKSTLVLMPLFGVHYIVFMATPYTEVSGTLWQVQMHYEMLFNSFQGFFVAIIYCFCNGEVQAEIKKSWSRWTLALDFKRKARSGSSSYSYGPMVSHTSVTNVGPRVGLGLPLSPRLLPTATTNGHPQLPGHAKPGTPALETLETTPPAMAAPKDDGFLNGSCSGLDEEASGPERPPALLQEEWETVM
Method in brief: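 HEK-293 GP2 cells, PTHR1 + GloSensor cAMP; 3000 cells/well, o/n. Luciferin + IBMX 0.5mM each (stock), 1 hr 37C. Cpd titration, 1 hr 37C. Lum after 15 min RT. Ctrl M-PTH(1-15) top 10uM.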

[9] = target: T1, Tyrosine-protein phosphatase non-receptor type substrate 1 (Homo sapiens) + Leukocyte surface antigen CD47 (Homo sapiens) (UniProt P78324+Q08722); experiment: CD47-SIRPalpha protein protein interaction - HTRF assay qHTS validation (AID 1347058; active = well fitted curve in the direction sought with a large enough effect in the signal ratio, not every such curve was filed as active; the % refers to the signal ratio; note: series mostly up to about 38 µM)
T1 sequence (P78324 whole entry, looked up, the tested form may be a part): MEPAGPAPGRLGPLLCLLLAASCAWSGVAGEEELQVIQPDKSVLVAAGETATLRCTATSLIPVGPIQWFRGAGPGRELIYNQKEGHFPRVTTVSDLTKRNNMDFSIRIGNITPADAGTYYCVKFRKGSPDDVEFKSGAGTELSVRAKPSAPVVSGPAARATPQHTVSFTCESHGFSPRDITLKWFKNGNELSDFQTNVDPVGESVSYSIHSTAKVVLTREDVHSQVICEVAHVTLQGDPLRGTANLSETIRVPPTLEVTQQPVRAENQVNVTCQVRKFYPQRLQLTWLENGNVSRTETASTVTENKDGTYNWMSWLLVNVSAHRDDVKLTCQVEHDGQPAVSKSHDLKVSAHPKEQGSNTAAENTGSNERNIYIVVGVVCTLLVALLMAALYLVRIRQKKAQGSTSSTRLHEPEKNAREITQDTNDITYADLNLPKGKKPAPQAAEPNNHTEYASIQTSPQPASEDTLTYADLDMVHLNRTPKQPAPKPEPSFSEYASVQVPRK
T1 sequence (Q08722 whole entry, looked up, the tested form may be a part): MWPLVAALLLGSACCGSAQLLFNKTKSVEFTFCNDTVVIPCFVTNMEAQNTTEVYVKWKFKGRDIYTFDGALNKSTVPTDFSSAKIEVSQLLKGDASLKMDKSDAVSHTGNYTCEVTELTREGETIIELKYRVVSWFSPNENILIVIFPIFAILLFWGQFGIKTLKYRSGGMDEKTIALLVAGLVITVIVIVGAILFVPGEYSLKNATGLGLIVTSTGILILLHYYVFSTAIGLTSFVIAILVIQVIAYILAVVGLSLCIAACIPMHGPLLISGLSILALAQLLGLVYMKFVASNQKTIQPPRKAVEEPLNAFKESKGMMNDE
Method in brief: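 Soluble extracellular domains (6His-CD47, Avi-tag-biotinylated SIRPalpha) in PBS pH 7.4 with 0.05% IGEPAL CA-630. Compounds were preincubated 30 min at RT with CD47 and anti-His-Eu, then SIRPalpha and SAV-XL665 were added. TR-FRET 665/615 ratio.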

[10] = target: T1, Tyrosine-protein phosphatase non-receptor type substrate 1 (Homo sapiens) + Leukocyte surface antigen CD47 (Homo sapiens); experiment: CD47-SIRPalpha protein protein interaction - Alpha assay qHTS validation (AID 1347059);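 note: bead proximity luminescence from CD47 binding SIRPalpha after compound preincubation with SIRPalpha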
Method in brief: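 SIRPalpha-biotin 25 nM + cpd, 30 min RT, dark; add CD47-His 12.5 nM, 30 min; add Ni-NTA/SAV beads 10 ug/mL, 30 min; AlphaScreen. Buffer PBS pH 7.4 + 0.05% IGEPAL CA-630. Non-biotinylated SIRPalpha as control inhibitor.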

Measured: Potency

CCCC(=O)OC[C@@H](OC(=O)CCC)[C@@H](OC(=O)CCC)[C@H](Cn1c2nc(=O)[nH]c(=O)c-2nc2cc(C)c(C)cc21)OC(=O)CCC
inactive: [1] | [2] | [3] | [4]

O=c1[nH]c2ccccc2n1CCCN1CCN(C(c2ccccc2)c2ccccc2)CC1
inactive: [1] | [2]

C/C(=N\O)c1ccc(OCC(=O)N2CCCCC2)cc1
not listed: [8] | [9] | [10]
inactive: all other assays above

CCCCCCCCCCCCOCCO
not listed: [8] | [9] | [10]
inactive: all other assays above

COc1cc(OC)c(/C=C2/C(=O)Nc3ccccc32)c(OC)c1
inactive: [1] | [8]

Nc1nc2ccc([N+](=O)[O-])cc2s1
inactive: [1] | [2] | [4] | [5]

Cc1c(C(=O)O)c(O)cc2c1C(=O)c1c(O)c([C@@H]3O[C@H](CO)[C@@H](O)[C@H](O)[C@H]3O)c(O)c(O)c1C2=O
inactive: [1] | [2] | [3] | [5]

CCCC(CCC)C(=O)OC1CC2CCC(C1)[N+]2(C)C (centres undefined)
inactive: [1] | [9] | [10]

O=C(O)Cc1ccc2c(c1)C(=O)c1ccccc1CO2
inactive: [1] | [2] | [3] | [4] | [5] | [7]

CC1(C)S[C@@H]2[C@H](NC(=O)[C@H](N)c3ccccc3)C(=O)N2[C@H]1C(=O)O
inactive: [1] | [2] | [4] | [5] | [6] | [7]

O=Cc1ccc(O)c(O)c1O
inactive: [1] | [2] | [3] | [4] | [7]

COc1ccnc2c1CCCCC2S(=O)c1nc2ccccc2[nH]1 (centres undefined)
inactive: [1] | [2] | [3] | [4] | [5] | [7]

CCCCCCCCCCCCCCCC(=O)OC(C)C
inactive: [1] | [2] | [3] | [4] | [5] | [7]

Cc1ccc2c(n1)Oc1ccc(C(C)C(=O)OCC(=O)N(C)C)cc1C2 (centres undefined)
inactive: [1] | [2] | [3] | [4] | [5] | [7]

C[N+]1(C)[C@@H]2CC(OC(=O)[C@H](CO)c3ccccc3)C[C@H]1[C@@H]1O[C@@H]12 (some centres undefined)
inactive: [1] | [2] | [3] | [4] | [5] | [7]

CN(C)CCC(c1ccc(Cl)cc1)c1ccccn1 (centres undefined)
inactive: [1] | [8]

O=C(/C=C/c1ccccc1)NCCO
inactive: [1] | [2] | [4] | [5] | [6] | [7]

COc1cc(NC(C)CCCN)c2ncccc2c1 (centres undefined)
active: [2] 16.7 µM
inactive: [1] | [3] | [4]

O=c1cc(-c2ccccc2)oc2c(O)c(O)ccc12
inactive: [1] | [10]

NCCO
inactive: [1] | [2] | [3] | [4] | [5] | [7]

CCCOC(=O)c1ccc(O)cc1
inactive: [1] | [2] | [3] | [4] | [7]

COc1cc2c3cc1Oc1cc(ccc1O)C[C@@H]1c4c(cc(OC)c(O)c4Oc4ccc(cc4)C[C@@H]3N(C)CC2)CC[N+]1(C)C
inactive: [1] | [2] | [3] | [4] | [5] | [7]

CN1CCN(c2cc3c(nn2)Oc2ccccc2N3C)CC1
not listed: [8] | [9] | [10]
inactive: all other assays above

CC(C(=O)O)c1ccc(C(=O)c2cccs2)cc1 (centres undefined)
inactive: [1] | [2] | [3] | [4] | [5] | [7]

COC(=O)C1=C(C)NC(C)=C(C(=O)OCC(C)C)C1c1ccccc1[N+](=O)[O-] (centres undefined)
inactive: [1] | [2] | [4]

O=C(O)/C=C\C(=O)O
inactive: [1] | [2] | [3] | [4] | [5] | [7]

C#C[C@]1(O)CC[C@H]2[C@@H]3CCC4=Cc5oncc5CC4(C)[C@H]3CCC21C (some centres undefined)
inactive: [1] | [8]

CCCCCCCC/C=C/C(=O)O
active: [6] 42.2 µM
inactive: [1] | [2] | [3] | [4] | [7]

CC(C)OC(=O)c1cc(C(=O)OC(C)C)cc([N+](=O)[O-])c1
inactive: [1] | [2] | [3] | [4] | [5] | [7]

COc1ccc(/C=C/c2nc(NCCCN(C)C)c3ccccc3n2)cc1
inactive: [1] | [10]

CC(C(=O)O)c1ccc(C(=O)c2ccccc2)s1 (centres undefined)
inactive: [1] | [2] | [3] | [5] | [7]

COc1ccc(-c2cc(=S)ss2)cc1
inactive: [1] | [2] | [4] | [5] | [6] | [7]

CC(=O)SCC(CC(=O)c1ccc(C)cc1)C(=O)O (centres undefined)
inactive: [1] | [2] | [4] | [5] | [7]

CCCCC1C(=O)N(c2ccccc2)N(c2ccc(O)cc2)C1=O (centres undefined)
active: [1] 3.98 µM | [4] 10.6 µM | [5] 10.6 µM

Cc1cc(O)c2ccccc2c1O
inactive: [2]
active: [5] 10.6 µM

C=CC(=O)c1ccc(CCCCCC)cc1
inactive: [8]

C#CC1(O)CC[C@H]2[C@@H]3CCC4=CCCC[C@@H]4[C@H]3CC[C@@]21C (some centres undefined)
inactive: [1] | [2] | [4] | [7]

COc1ccccc1N1CCN(CCN(C(=O)c2ccc(I)cc2)c2ccccn2)CC1
inactive: [8]

c1ccc(CCNc2nc(-c3ccccc3)cs2)cc1
inactive: [2] | [7]

CCCCCCOc1ccccc1C(N)=O
inactive: [1] | [2] | [4] | [5] | [7]

Nc1ccc([N+](=O)[O-])cc1O
inactive: [1]
active: [3] 0.001 µM | [5] 0.001 µM | [6] 0.001 µM

O=c1cc(-c2ccccc2)oc2ccccc12
inactive: [1] | [4] | [6]

O=C1CN(/N=C/c2ccc([N+](=O)[O-])o2)C(=O)N1
inactive: [1] | [3] | [4] | [6] | [7]

O=C(CCN1CCN(CCO)CC1)N1c2ccccc2Sc2ccc(C(F)(F)F)cc21
inactive: [1] | [2] | [4] | [5] | [7]

Cc1[nH]cnc1CN1CCc2c(c3ccccc3n2C)C1=O
inactive: [1] | [2] | [4] | [5] | [7]

CC(C)(C)c1nnc(NS(=O)(=O)c2ccc(N)cc2)s1
inactive: [1] | [2] | [4] | [5] | [7]
